Assay outcomes: PubChem, several laboratories
LANA-H2A inh = blockers of LANA interaction with H2A/H2B – biochemical, FP readout, HTS, primary screen | cell-free LANA-H2A/H2B peptide, fluorescence polarization | inhibition, % (concentration not given with the values) | 320,000 tested, 0.6% active; in the data active = inhibition mostly above about 10%, no sharp cut-off; inactive = mostly below about 6.7%
ALR H2O2 inh = inhibitors of human ALR sulfhydryl oxidase, primary screen, biochemical, H2O2 detection, HRP-luminol luminescence, single point. inhibition, % (test concentration not listed). purified ALR, DTT oxidation. 290,000 tested, 3.8% active;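 active = mean replicate inhibition above about 79%, with every replicate also reaching it, limit read from the data; inconclusive = only one of the two criteria met; inactive = mean below limit and not every replicate reaching it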
Target sequence (P55789 whole entry, looked up): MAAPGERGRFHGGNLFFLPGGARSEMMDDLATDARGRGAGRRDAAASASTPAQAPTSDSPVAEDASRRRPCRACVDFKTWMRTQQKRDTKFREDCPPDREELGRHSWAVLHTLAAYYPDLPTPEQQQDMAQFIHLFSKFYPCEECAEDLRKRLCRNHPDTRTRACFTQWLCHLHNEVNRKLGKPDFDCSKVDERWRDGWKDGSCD
Rtt109 HAT inh = inhibitors of C. albicans Rtt109/Vps75 HAT, primary screen, biochemical, ThioGlo CoA-SH fluorescence, plate reader. Histone acetyltransferase RTT109 (Candida albicans (strain SC5314 / ATCC MYA-2876)), …. purified Rtt109/Vps75, 4 h. inhibition, % at 34.9 µM. 330,000 tested, 0.16% active. AID 540336, 2011;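 active = inhibition of at least 50% in every replicate; inconclusive = best replicate reaches 50% inhibition but some replicates fall short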
PRMT1 inh = PRMT1 methyltransferase inhibitors, primary screen, biochemical, fluorescence polarization; Protein arginine N-methyltransferase 1 (Homo sapiens), Q99873; recombinant PRMT1, activity-based probe fluorescence polarization; inhibition, % at 2.79 µM; 370,000 tested, 1.3% active; AID 652257, 2013;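 active = inhibition above about 21% made by adding two undisclosed values, limit read from the data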
ABHD5 PLIN5 PPI = ABHD5-PLIN5 interaction inhibitors, primary screen, cell lysate, split luciferase complementation, luminescence; inhibition, % at 4 µM; Perilipin-5 (Homo sapiens) + 1-acylglycerol-3-phosphate O-acyltransferase ABHD5 (Homo …; 360,000 tested, 0.78% active; Split G. princeps luciferase complementation, 4 h;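 active = inhibition above the mean inhibition across every tested compound plus 3 SD, cut at about 22% in these data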
rCAG RNA binder = binders of r(CAG) RNA repeats, primary screen, biochemical, fluorescence; 370,000 tested, 1.3% active; r(CAG) RNA repeat, TO-PRO-1 dye displacement fluorescence; AID 651821, 2012; inhibition, % at 3 µM;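 active = inhibition above the plate cutoff, the mean of all test compounds on that plate plus 3 SD, cut at about 35% in these data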;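 note: higher means more dye released from RNA so lower well fluorescence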
rCAG binder conf = small molecules binding CAG repeat RNA – biochemical, fluorescence, confirmation. shares compounds with rCAG RNA binder. r(CAG) RNA repeat, TO-PRO-1 dye displacement fluorescence. inhibition, % at 3 µM. 4,300 tested, 70% active. AID 652065, 2013;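 active = inhibition above a per-plate cutoff, the mean inhibition of sample wells plus 3 SD, cut at about 35% in these data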;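 note: loss of TO-PRO-1 fluorescence as compound displaces dye from 1x1 AA loop RNA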
dCAG dye counter = displacement of TO-PRO-1 from CAG DNA duplex, counter-screen for rCAG RNA repeat binder project, biochemical, fluorescence, TO-PRO-1 dye, d(CAG) DNA oligo | d(CAG) DNA oligo TO-PRO-1 dye displacement | 4,300 tested, 94% active | inhibition, % at 3 µM | shares compounds with rCAG RNA binder;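 active = inhibition above its plate's cutoff, the mean test-well inhibition plus 3 SD, cut at about 4.8% in these data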;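 note: hits displace the dye from DNA and so lower well fluorescence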
Of the large screens only hits and unclear results are named; the others gave an inactive call (follow-up assays come after a bar, where shown). A selection: hits, their analogues and other compounds. The true share with any hit is near 5.9%.

C[C@H](c1ccccc1)N1C[C@@H](COCc2ccccc2)Oc2cccc(Oc3ccc(C(C)(C)C)cc3)c2S1(=O)=O	none (no result: LANA-H2A inh, ALR H2O2 inh, Rtt109 HAT inh, ABHD5 PLIN5 PPI)
COc1ccc2[nH]c3c(c2c1)CCN1C(=O)C(CC(=O)NCCCn2ccnc2)C[C@H](C(=O)N2CCCCC2)[C@@]31CCc1ccccc1 (stereo partly drawn)	none (no result: LANA-H2A inh, ALR H2O2 inh)
N=C1S/C(=C\c2ccc(-c3ccccc3C(=O)O)o2)C(=O)N1c1ccc2c(c1)OCO2	rCAG RNA binder 42 (no result: LANA-H2A inh, ALR H2O2 inh) | rCAG binder conf inactive | dCAG dye counter 10
COc1ccccc1/C=N/NC(=O)c1ccccc1NS(=O)(=O)c1ccc(C)cc1	rCAG RNA binder 39.1 | rCAG binder conf 45.4 | dCAG dye counter 13.8
Cc1ccc(Cl)cc1N1CCN(C(=O)Cc2c(C(=O)O)[nH]c3ccccc23)CC1	rCAG RNA binder 50.8 | rCAG binder conf 48.0 | dCAG dye counter 14.1
O=C(O)CCN1C(=O)c2ccc(NC(=O)C(c3ccccc3)c3ccccc3)cc2C1=O	rCAG RNA binder 48.5 | rCAG binder conf 34.8 | dCAG dye counter 8.0
Cc1ccc(OCC(=O)N/N=C\c2ccc(-c3cccc(C(=O)O)c3)o2)c(C)c1	rCAG RNA binder 46 | rCAG binder conf 42 | dCAG dye counter 11
O=C(O)C(Cc1ccccc1)N1C(=O)/C(=C/c2cccs2)SC1=S (stereo not drawn)	Rtt109 HAT inh 55.8, rCAG RNA binder 66.9 (no result: LANA-H2A inh, ALR H2O2 inh) | rCAG binder conf 49.2 | dCAG dye counter 17.6
Cc1cccc(-n2ccc(=O)c(C(=O)Nc3ccc(S(=O)(=O)Nc4onc(C)c4C)cc3)n2)c1	rCAG RNA binder 39.1 | rCAG binder conf 43.4 | dCAG dye counter 12.3
COc1ccc(-n2ccnc(SCC(=O)NC3CCCC3)c2=O)cc1	none
O=C(NNC(=S)NC1CCCCC1)c1cccc(S(=O)(=O)Nc2ccccc2Cl)c1	rCAG RNA binder 56 | rCAG binder conf 51 | dCAG dye counter 19
Cc1nc2ccccn2c1C(=O)NNC(=O)Nc1ccccc1	none
Oc1ccc(/C=N/NC(=S)Nc2cccnc2)c(O)c1	none (no result: ALR H2O2 inh)
CCc1nnc(NC(=O)CSc2ncnc3scc(-c4ccc(C)cc4)c23)s1	none
COc1ccc(NS(=O)(=O)c2cccc(C(=O)NN=Cc3cc(Br)c(O)c(Br)c3)c2)cc1	rCAG RNA binder 38.8 (no result: ALR H2O2 inh) | rCAG binder conf 42.8 | dCAG dye counter 16.8
Oc1nc(Nc2ccc(F)cc2)sc1/C=C1\C=Nc2ccccc21	rCAG RNA binder 48 | rCAG binder conf inactive | dCAG dye counter 14
COc1ccc(CNC2CCC23CCCCC3)cc1OC (stereo not drawn)	none (no result: LANA-H2A inh, ALR H2O2 inh, Rtt109 HAT inh, ABHD5 PLIN5 PPI, rCAG RNA binder)
CCc1c(C)sc(NC(=O)c2cc(-c3ccco3)on2)c1C#N	rCAG RNA binder 40 | rCAG binder conf inactive | dCAG dye counter 6.5
CCOC(=O)N1CCN(C(=O)CCn2c(=S)[nH]c3ccccc3c2=O)CC1	none (no result: ALR H2O2 inh)
